Laboratory results from PubChem BioAssay AID1508600 (Functional Genomics Laboratory (NCATS/FGL), 2020).
About 3,700 (7%) of roughly 53,000 sequences were called active. This is one part of a sample in which actives are shown more often than they occur.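 Rule for the calls: active = gene knockdowns whose robust z-score for IL-1 alpha signal is at least 2 or at most -2, so actives lie on both sides; inactive = the rest.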

Assay: Components of the Cytosolic LPS Sensing Pathway: Gene Identification via Genome-wide siRNA Screen;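 note: robust z of the log signal after scaling to non-targeting control siRNA wells of the plate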
Settings: RAW264.7 macrophages, IL-1a HTRF, actives lie on both sides, screened at 100 nM (by protocol), cells primed 5 h with Pam3CSK4 first
How it was run: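 Cells (RAW264.7, 1×10^4 per well) were transfected with siRNA at 100 nM and cultured 48h at 37 degrees C. Pam3CSK4 was added for 5 hours; LipidA transfection followed for 24 hour. IL-1a was then measured by HTRF.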

Row | Sequence | z-score
1 | GCAGAGUGUGGUUAGUGGGTT against Cobl | -0.218 (inactive)
2 | GGUGUGUUCCCAACUGGUGTT against Olfr1124 | 2.04 (active)
3 | CGAGCUGUUAGAAUUCAGATT against Jakmip1 | -0.818 (inactive)
4 | CCAUUGAAAAACUGGACAGTT against Olfr1463 | 3.26 (active)
5 | GCCUAUUGUAAAUACAGGUTT against Bdnf | 0.6 (inactive)
6 | GAAAUGAGUCCUUGAAAAGTT against Olfr127 | -0.0661 (inactive)
7 | CCUACAAACCAGAAGAGGUTT against Akr1c19 | 0.285 (inactive)
8 | GGCAUGACAUGUAGAUGGCTT against Aldh3b3 | 2.17 (active)
9 | GGAGGUCCAUGUCCUGCUUTT against Mesp2 | 0.336 (inactive)
10 | GCGGGACUGACCUCUUAAUTT against Guk1 | -0.244 (inactive)
11 | GGUAUCCACUGUGCCAACCTT against Ush2a | -0.343 (inactive)
12 | GGAUAAAGGAAAAGAAACATT against Rcvrn | -1.34 (inactive)
13 | GGAAUUUUCUUCAUUUGGATT against Pabpc5 | -0.878 (inactive)
14 | GCGAAAUCUUUGUCACUAATT against Sertad4 | -0.201 (inactive)
15 | CGAGGGUCUGAAAAAUUACTT against Ighg | 1.28 (inactive)
16 | GCACAACGGUUCGUUGUUATT against 4933427E11Rik | -1.17 (inactive)
17 | GCCUUUACCCAAAUUAUCATT against Defb4 | 0.567 (inactive)
18 | GGACCUGCCCAAAUCUGAUTT against Fbxo40 | 0.307 (inactive)
19 | GCAUGAUCUCAGGUGUUUGTT against Timm13 | -1.54 (inactive)
20 | GGGAUGCUGUCUUCUGUCATT against Prex1 | -3.39 (active)
21 | GGCUUGACUGAAUAAUAAUTT against Gpr157 | -0.424 (inactive)
22 | GGCCAAUCAAGAUAGCCACTT against Dnajc1 | 1.12 (inactive)
23 | GGUAUGAUGAACAGUCCAGTT against Ep300 | -2.35 (active)

Row | Sequence | z-score
24 | GGUGUUGGAUCAUGAUGUUTT against Nf2 | -2.14 (active)
25 | GGUCUGGAGACUUUCAGUCTT against Hexa | 0.521 (inactive)
26 | GGAAGUACAAACUACUAGUTT against Mcmbp | -0.393 (inactive)
27 | GCAUAGCAGAGAUGAUUCUTT against Trip12 | 2.15 (active)
28 | GGAAAGAGGAAUCAAGAAATT against Slc23a2 | -1 (inactive)
29 | CCACUGUGAGACACAUAAGTT against Muc4 | -3.25 (active)
30 | ACUUCCUGAUUGAGAGAAATT against Olfr497 | -0.319 (inactive)
31 | GGAGGGUCGGCUUAUAAUUTT against Adam6b | 2.16 (active)
32 | CGGAACACCAAUAAGAGAATT against Hgd | -0.667 (inactive)
33 | GGUGGACAACCAGUUCUACTT against Mapk10 | 1.27 (inactive)
34 | CCAUUGAGGUAAUGUUUGATT against Rmnd1 | 0.978 (inactive)
35 | CGUGCAUGUGUAAGUCAGGTT against Hpvc2 | 0.68 (inactive)
36 | GCACAGUAACCUAAAAUACTT against Tanc2 | -1.48 (inactive)
37 | GGGAAACUUGAACUUUGAUTT against Rsph1 | -1.54 (inactive)
38 | GCGAUGAGACAGAUGUCGATT against Tcof1 | -0.0757 (inactive)
39 | GGUGAAGUUGAAUGGAAGUTT against Crebzf | -0.9 (inactive)
40 | GGACGUGUUUGGGAUUGUUTT against Csad | -0.765 (inactive)
41 | GGACUUGGGUCAUUGUGAGTT against Grpel1 | -0.93 (inactive)
42 | GGUUAAAAUGCCAUAACAATT against Ksr1 | -1.26 (inactive)
43 | AGAAGAUACCGAUCAAGCGTT against Nsmce3 | 0.049 (inactive)
44 | GGGUCUGGUUCUGUAACCATT against Pou4f3 | -1.94 (inactive)
45 | GGAGCAAAGCUAAAUGUUGTT against Far1 | -0.476 (inactive)
46 | CCUCCACAUUUAUUUGCUATT against Mbtd1 | 1.23 (inactive)

Row | Sequence | z-score
47 | CCAUGAUCGCUAGUGAAGCTT against Mrpl24 | -0.743 (inactive)
48 | GGUGCAGAAUCUCUCAUUGTT against Mrpl30 | -2.14 (active)
49 | GGUGUUUGUGAAGGAGCAGTT against Fam117a | 2.98 (active)
50 | GCUAACAGCAUCCUUUUUGTT against Vmn1r50 | -0.843 (inactive)
51 | GCAGGAGUAUUGCCAAGGATT against Csf1 | -0.404 (inactive)
52 | GCUCGAGAAGAGUUUGUUATT against 1700030J22Rik | 0.933 (inactive)
53 | GGAGGAACCCUCAUUUUAGTT against Prxl2c | -0.897 (inactive)
54 | GCAGUUCUCCUAUUUCAUCTT against Cdc45 | 2.03 (active)
55 | GAUCACACUGAAAUCAUCATT against Nudt11 | -1.71 (inactive)
56 | GGUGGAGAUUAUUCAUGUUTT against Dpp8 | 2.31 (active)
57 | GGAAAUGACGACUACCAAGTT against Tspyl4 | 2.74 (active)
58 | GGAUUACCGGCAGCUGGAATT against Dnm1 | 2.24 (active)
59 | GCUAUCUCUGCUAAUAAAGTT against Col6a1 | -0.203 (inactive)
60 | GGAAUUGCACUUUUCCAAUTT against Phlda1 | 0.481 (inactive)
61 | GCCAAAACUCUGUUAGAUATT against Anapc7 | -0.931 (inactive)
62 | GGAGAUGGAUAAUUACGAGTT against Ift27 | 0.344 (inactive)
63 | GGUGUCUCUGAAGAUUGAATT against Cdc6 | 0.345 (inactive)
64 | GCAUGGAGAGAACCUGAAATT against Trim69 | -0.801 (inactive)
65 | GCACCUAAUGAUCACAGUGTT against Nrip3 | 0.393 (inactive)
66 | GCAGUGUUGUCAAAACUUGTT against Mtfmt | 1.54 (inactive)
67 | GGUGAAACGGGAUGUUAACTT against Ppargc1b | -0.102 (inactive)
68 | CCCACAUCAUUGAGAUUCUTT against Olfr1508 | -1.25 (inactive)
69 | CCCUUUCCUAUGCAUUUGCTT against Olfr851 | 0.97 (inactive)
